Experimental data from PubChem BioAssay (NCI).
This is part of a sample that, as a whole, favours compounds with a hit. Of some 83,000 tested, about 20% had one in any assay.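 Assay: single dose, 48 h. Readout: percent growth (0 = no net growth; negative = cell death). Active: <10.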 Values without a mark were called inactive. Calls of active or inactive are those of the source.

What was measured:
Assay in all cases: NCI-60 one-dose screen, 48 h (100 = growth as untreated, 0 = no growth, -100 = all killed)
Conditions in all cases: 10 µM unless noted
T-47D breast = tested on: T-47D breast
MDA-MB-435 melanoma = tested on: MDA-MB-435 melanoma
SW-620 colon = tested on: SW-620 colon
MCF7 breast = tested on: MCF7 breast
HCT-116 colon = tested on: HCT-116 colon
HCC-2998 colon = tested on: HCC-2998 colon
KM12 colon = tested on: KM12 colon
MDA-MB-468 breast = tested on: MDA-MB-468 breast

Cc1cc(N=C2NC(=O)CS2)n[nH]1
growth (T-47D breast): 101%
growth (MDA-MB-435 melanoma): 113%
growth (SW-620 colon): 103%
growth (MCF7 breast): -92.2% (active)
growth (HCT-116 colon): 103%
growth (HCC-2998 colon): 112%
growth (KM12 colon): 101%
growth (MDA-MB-468 breast): 114%

O=C(Nc1ccc(C(F)(F)F)cc1)Nc1ccc2oc(=O)ccc2c1
growth (T-47D breast): 19%
growth (MDA-MB-435 melanoma): 24.1%
growth (SW-620 colon): 31.2%
growth (MCF7 breast): 2.63% (active)
growth (HCT-116 colon): 8.31% (active)
growth (HCC-2998 colon): 32.5%
growth (KM12 colon): 16%
growth (MDA-MB-468 breast): 5% (active)

COc1ccc(/C=N/NC(=O)Cn2nc(Cc3ccc(OC)cc3)c3onc(C)c3c2=O)cc1
growth (T-47D breast): 40.7%
growth (MDA-MB-435 melanoma): 62%
growth (SW-620 colon): 56.6%
growth (MCF7 breast): 45%
growth (HCT-116 colon): 32.3%
growth (HCC-2998 colon): 6.89% (active)
growth (KM12 colon): 53%
growth (MDA-MB-468 breast): 67.4%

COc1ccc(C(=O)/C=C/c2ccc3ccccc3c2)cc1S(N)(=O)=O
growth (T-47D breast): -39.5% (active)
growth (MDA-MB-435 melanoma): 1.97% (active)
growth (SW-620 colon): -42.8% (active)
growth (MCF7 breast): -75.2% (active)
growth (HCT-116 colon): -97.8% (active)
growth (HCC-2998 colon): -76.9% (active)
growth (KM12 colon): -74% (active)
growth (MDA-MB-468 breast): -67% (active)

O=C(c1ccccc1)c1ccc2nc(-c3ccc(F)cc3)[nH]c2c1
growth (T-47D breast): 47.5%
growth (MDA-MB-435 melanoma): 57.6%
growth (SW-620 colon): 28.2%
growth (MCF7 breast): 35.9%
growth (HCT-116 colon): 41.7%
growth (HCC-2998 colon): 91%
growth (KM12 colon): 65%
growth (MDA-MB-468 breast): 42.8%

COc1ccc(NC(=O)Cn2c3c(sc2=O)[C@H]2[C@@H](O)[C@@H](O)[C@H](O)[C@@H]2CS3)cc1
growth (T-47D breast): 100%
growth (MDA-MB-435 melanoma): 101%
growth (SW-620 colon): 105%
growth (MCF7 breast): 93.8%
growth (HCC-2998 colon): 114%
growth (KM12 colon): 102%

CCOC(=O)c1ccc(Nc2nc(NN)nc(-c3ccc(F)cc3)c2C#N)cc1
growth (T-47D breast): 94.7%
growth (MDA-MB-435 melanoma): 111%
growth (SW-620 colon): 111%
growth (HCT-116 colon): 102%
growth (HCC-2998 colon): 105%
growth (KM12 colon): 109%
growth (MDA-MB-468 breast): 119%

CN1CCN(c2ccc3c(c2)nc(NNC(=O)c2ncccn2)c2cccn23)CC1
growth (T-47D breast): -22.3% (active)
growth (MDA-MB-435 melanoma): -45.7% (active)
growth (SW-620 colon): -6.01% (active)
growth (MCF7 breast): -17.6% (active)
growth (HCT-116 colon): 0.844% (active)
growth (HCC-2998 colon): -87.7% (active)
growth (KM12 colon): -14.2% (active)
growth (MDA-MB-468 breast): -42.8% (active)

COc1ccc(-c2ccc(SCC(=O)NCCc3ccc(S(N)(=O)=O)cc3)nn2)cc1
growth (T-47D breast): 51%
growth (MDA-MB-435 melanoma): 92.2%
growth (SW-620 colon): 103%
growth (HCT-116 colon): 70.4%
growth (HCC-2998 colon): 94.9%
growth (KM12 colon): 96.3%
growth (MDA-MB-468 breast): 33.9%

O=C(O)c1ccc(-c2ccc(/C=N/NC(=O)c3[nH]c4ccc(Br)cc4c3-c3ccccc3)o2)cc1
growth (T-47D breast): 15.1%
growth (MDA-MB-435 melanoma): -49.6% (active)
growth (MCF7 breast): 9.15% (active)
growth (HCT-116 colon): 9.56% (active)
growth (HCC-2998 colon): 5.76% (active)
growth (KM12 colon): 11.9%
growth (MDA-MB-468 breast): -12.4% (active)

Cc1cccc(Nc2nc3ccccc3nc2/C=C/c2ccc(F)cc2)c1
growth (T-47D breast): 78.9%
growth (MDA-MB-435 melanoma): 96.8%
growth (SW-620 colon): 88.2%
growth (MCF7 breast): 60.9%
growth (HCC-2998 colon): 94.2%
growth (KM12 colon): 96.5%
growth (MDA-MB-468 breast): 90%

COc1ccc(C(=O)/C=C/c2ccccc2Cl)cc1S(N)(=O)=O
growth (T-47D breast): 106%
growth (MDA-MB-435 melanoma): 117%
growth (SW-620 colon): 107%
growth (MCF7 breast): 96.2%
growth (HCT-116 colon): 106%
growth (HCC-2998 colon): 114%
growth (KM12 colon): 111%
growth (MDA-MB-468 breast): 109%

CCN(CC)c1ccc(/C=N/Nc2nc(-c3ccc(Br)cc3)cs2)c(O)c1
growth (T-47D breast): 80.9%
growth (MDA-MB-435 melanoma): 64.5%
growth (SW-620 colon): 10.5%
growth (MCF7 breast): 18.7%
growth (HCC-2998 colon): 100%
growth (KM12 colon): 86.3%
growth (MDA-MB-468 breast): 69%

O=c1[nH]n(C(=S)N/N=C/c2ccccc2Cl)c(=O)c2ccccc12
growth (T-47D breast): 12.2%
growth (MDA-MB-435 melanoma): 22.4%
growth (MCF7 breast): 10.7%
growth (HCT-116 colon): -83.4% (active)
growth (HCC-2998 colon): -36.5% (active)
growth (KM12 colon): 8.85% (active)
growth (MDA-MB-468 breast): -26.7% (active)

N#Cc1ccc(C(=O)Nn2c(N)cc3ccccc3c2=O)cc1
growth (T-47D breast): 54.3%
growth (MDA-MB-435 melanoma): 107%
growth (HCT-116 colon): 81.7%
growth (HCC-2998 colon): 108%
growth (KM12 colon): 103%
growth (MDA-MB-468 breast): 76.4%

NS(=O)(=O)c1ccc(-n2cc(-c3cccc(NC(=O)c4ccc(Cl)c(C(F)(F)F)c4)c3)nn2)cc1
growth (T-47D breast): -11.1% (active)
growth (MDA-MB-435 melanoma): 47.2%
growth (SW-620 colon): 42%
growth (MCF7 breast): 1.38% (active)
growth (HCT-116 colon): 26.2%
growth (HCC-2998 colon): 41.8%
growth (KM12 colon): 5.73% (active)
growth (MDA-MB-468 breast): -0.759% (active)

NS(=O)(=O)c1ccc(CCNC(=O)CSc2ccc(-c3ccc(Br)cc3)nn2)cc1
growth (T-47D breast): 41.2%
growth (MDA-MB-435 melanoma): 59.1%
growth (SW-620 colon): 72.2%
growth (HCT-116 colon): 21.3%
growth (HCC-2998 colon): 92.5%
growth (KM12 colon): 66.4%
growth (MDA-MB-468 breast): 20.8%

COc1ccc(C(=O)/C=C/c2ccc(Cl)c(Cl)c2)cc1S(N)(=O)=O
growth (T-47D breast): -54.7% (active)
growth (MDA-MB-435 melanoma): 2.27% (active)
growth (SW-620 colon): -48.8% (active)
growth (MCF7 breast): -48.7% (active)
growth (HCT-116 colon): -96.2% (active)
growth (HCC-2998 colon): -74.1% (active)
growth (KM12 colon): -46.7% (active)
growth (MDA-MB-468 breast): -19.4% (active)

COc1ccc(C(=O)/C=C/c2c(F)cccc2Cl)cc1S(N)(=O)=O
growth (T-47D breast): -5.64% (active)
growth (MDA-MB-435 melanoma): 6.73% (active)
growth (SW-620 colon): 4.6% (active)
growth (MCF7 breast): -4.58% (active)
growth (HCT-116 colon): -89.6% (active)
growth (HCC-2998 colon): -46.2% (active)
growth (KM12 colon): -41.1% (active)
growth (MDA-MB-468 breast): -3.57% (active)

COc1ccc(-c2nnc3ccc(N/N=C/c4ccc(O)cc4)nn23)cc1
growth (T-47D breast): 45.4%
growth (MDA-MB-435 melanoma): 45.8%
growth (SW-620 colon): 67.1%
growth (MCF7 breast): 13.2%
growth (HCT-116 colon): 27.3%
growth (HCC-2998 colon): 14.9%
growth (KM12 colon): 28.5%
growth (MDA-MB-468 breast): 48.2%

CC(=O)N1CCN(Cc2ccc3c(NNC(=O)c4cnccn4)nc4cc(F)ccc4n23)CC1
growth (T-47D breast): 16.4%
growth (MDA-MB-435 melanoma): 37.4%
growth (SW-620 colon): 38.8%
growth (MCF7 breast): 16.4%
growth (HCT-116 colon): 19.5%
growth (HCC-2998 colon): 61.3%
growth (KM12 colon): 32.6%
growth (MDA-MB-468 breast): 6.88% (active)

COc1cc(OC)cc(-c2cc3ccc(N(C)C)cc3c(=O)[nH]2)c1
growth (T-47D breast): 82%
growth (MDA-MB-435 melanoma): 5.03% (active)
growth (SW-620 colon): 33.8%
growth (HCT-116 colon): 8.72% (active)
growth (HCC-2998 colon): 40.7%
growth (KM12 colon): 16.7%
growth (MDA-MB-468 breast): 40.2%

COc1ccccc1/C=C/C(=O)c1ccc(OC)c(S(N)(=O)=O)c1
growth (T-47D breast): 17%
growth (MDA-MB-435 melanoma): 27.2%
growth (SW-620 colon): 20.5%
growth (HCT-116 colon): 5% (active)
growth (HCC-2998 colon): 29.5%
growth (KM12 colon): 6.73% (active)
growth (MDA-MB-468 breast): 20.7%

COc1ccc(Cc2nn(CC(=O)N/N=C/c3ccc(F)cc3)c(=O)c3c(C)noc23)cc1
growth (T-47D breast): -14.1% (active)
growth (MDA-MB-435 melanoma): 48.1%
growth (SW-620 colon): 61.4%
growth (MCF7 breast): 56.5%
growth (HCT-116 colon): 5.98% (active)
growth (HCC-2998 colon): 39.3%
growth (KM12 colon): 73.1%
growth (MDA-MB-468 breast): 63.2%

Nc1n[nH]c2cccc(C#Cc3cccc(NC(=O)c4cccc(Cl)c4)c3)c12
growth (T-47D breast): 7.26% (active)
growth (MDA-MB-435 melanoma): 22.7%
growth (SW-620 colon): 42.1%
growth (MCF7 breast): 15.9%
growth (HCT-116 colon): 12.3%
growth (HCC-2998 colon): 30.4%
growth (KM12 colon): 20.2%
growth (MDA-MB-468 breast): 46%

Cc1ccc(-c2nnc3ccc(N/N=C/c4ccccc4)nn23)cc1
growth (T-47D breast): 98.8%
growth (MDA-MB-435 melanoma): 76.1%
growth (SW-620 colon): 90.6%
growth (MCF7 breast): 47.9%
growth (HCT-116 colon): 99.5%
growth (HCC-2998 colon): 111%
growth (KM12 colon): 57.2%
growth (MDA-MB-468 breast): 91.4%

Cn1cc(-c2cc(N)n3nc(-c4cn(C)c5ccccc45)cc3n2)c2cc(Br)ccc21
growth (T-47D breast): -37.7% (active)
growth (MDA-MB-435 melanoma): -72.6% (active)
growth (SW-620 colon): -10.6% (active)
growth (MCF7 breast): -74.1% (active)
growth (HCT-116 colon): -92.9% (active)
growth (HCC-2998 colon): -70.2% (active)
growth (KM12 colon): -60.4% (active)
growth (MDA-MB-468 breast): -24.9% (active)

Cn1cc(-c2cc(N)n3nc(-c4c[nH]c5ccccc45)cc3n2)c2cccnc21
growth (T-47D breast): 22.2%
growth (MDA-MB-435 melanoma): 5.57% (active)
growth (SW-620 colon): -53.7% (active)
growth (HCT-116 colon): -77.1% (active)
growth (HCC-2998 colon): -31.6% (active)
growth (KM12 colon): 1.87% (active)
growth (MDA-MB-468 breast): -54.3% (active)

CNC(=O)c1cccc(NC(=O)c2ccc3c(c2)nnn3/C(C#N)=C/c2ccccn2)c1
growth (T-47D breast): -70.4% (active)
growth (MDA-MB-435 melanoma): 11.5%
growth (MCF7 breast): -77.2% (active)
growth (HCT-116 colon): -89% (active)
growth (HCC-2998 colon): -92.7% (active)
growth (KM12 colon): 55.9%
growth (MDA-MB-468 breast): -85.5% (active)
